# Results taken from the supplement of paper PMC4466140.
# Tests used:
# Experiment in all cases: SPOT peptide array binding signal intensity (averaged, normalized) (arbitrary units (background-subtracted, floor 0; scale differs between SH3 domains)); higher = stronger binding of the SH3 domain to the peptide
# AgAbp1 = target: AgAbp1
# Procedure, shortened: (§1)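 GST-SH3 fusions from four yeast species, purified on glutathione Sepharose, were incubated at 10 μg/ml overnight at 4°C on membranes of synthetic 15-mer peptides in which cysteines were replaced with serines. Binding signal is the normalized, background-subtracted spot intensity averaged over replicates, in domain-specific arbitrary units.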
# AgBbc1 = target: AgBbc1
# Procedure, shortened: as §1
# AgBem1-D1 = target: AgBem1-D1
# Procedure, shortened: as §1
# AgBzz1-D1 = target: AgBzz1-D1
# Procedure, shortened: as §1
# AgBzz1-D2 = target: AgBzz1-D2
# Procedure, shortened: as §1
# AgCyk3 = target: AgCyk3
# Procedure, shortened: as §1
# AgFus1 = target: AgFus1
# Procedure, shortened: as §1
# AgHof1 = target: AgHof1
# Procedure, shortened: as §1
# AgHse1 = target: AgHse1
# Procedure, shortened: as §1
# AgLsb1 = target: AgLsb1
# Procedure, shortened: as §1
# AgLsb4 = target: AgLsb4
# Procedure, shortened: as §1
# AgMyo5 = target: AgMyo5
# Procedure, shortened: as §1
# AgNbp2 = target: AgNbp2
# Procedure, shortened: as §1
# AgRvs167 = target: AgRvs167
# Procedure, shortened: as §1
# AgSho1 = target: AgSho1
# Procedure, shortened: as §1
# AgSla1-D1-D2 = target: AgSla1-D1-D2
# Procedure, shortened: as §1
# AgSla1-D3 = target: AgSla1-D3
# Procedure, shortened: as §1
# CaAbp1-D1 = target: CaAbp1-D1
# Procedure, shortened: as §1
# CaAbp1-D2 = target: CaAbp1-D2
# Procedure, shortened: as §1
# CaBbc1 = target: CaBbc1
# Procedure, shortened: as §1
# CaBem1-D1 = target: CaBem1-D1
# Procedure, shortened: as §1
# CaBzz1-D1 = target: CaBzz1-D1
# Procedure, shortened: as §1
# CaBzz1-D2 = target: CaBzz1-D2
# Procedure, shortened: as §1
# CaCyk3 = target: CaCyk3
# Procedure, shortened: as §1
# CaFus1 = target: CaFus1
# Procedure, shortened: as §1
# CaHof1 = target: CaHof1
# Procedure, shortened: as §1
# CaHse1 = target: CaHse1
# Procedure, shortened: as §1
# CaLsb1 = target: CaLsb1
# Procedure, shortened: as §1
# CaLsb4 = target: CaLsb4
# Procedure, shortened: as §1
# CaMyo5 = target: CaMyo5
# Procedure, shortened: as §1
# CaNbp2 = target: CaNbp2
# Procedure, shortened: as §1
# CaRvs167 = target: CaRvs167
# Procedure, shortened: as §1
# CaRvs167-3 = target: CaRvs167-3
# Procedure, shortened: as §1
# CaSho1 = target: CaSho1
# Procedure, shortened: as §1
# CaSla1-D1-D2 = target: CaSla1-D1-D2
# Procedure, shortened: as §1
# CaSla1-D3 = target: CaSla1-D3
# Procedure, shortened: as §1
# ScAbp1 = target: ScAbp1
# Procedure, shortened: as §1
# ScBbc1 = target: ScBbc1
# Procedure, shortened: as §1
# ScBem1-D1 = target: ScBem1-D1
# Procedure, shortened: as §1
# ScBzz1-D1 = target: ScBzz1-D1
# Procedure, shortened: as §1
# ScBzz1-D2 = target: ScBzz1-D2
# Procedure, shortened: as §1
# ScCyk3 = target: ScCyk3
# Procedure, shortened: as §1
# ScFus1 = target: ScFus1
# Procedure, shortened: as §1
# ScHof1 = target: ScHof1
# Procedure, shortened: as §1
# ScHse1 = target: ScHse1
# Procedure, shortened: as §1
# ScLsb1 = target: ScLsb1
# Procedure, shortened: as §1
# ScLsb2 = target: ScLsb2
# Procedure, shortened: as §1
# ScLsb3 = target: ScLsb3
# Procedure, shortened: as §1
# ScLsb4 = target: ScLsb4
# Procedure, shortened: as §1
# ScMyo3 = target: ScMyo3
# Procedure, shortened: as §1
# ScMyo5 = target: ScMyo5
# Procedure, shortened: as §1
# ScNbp2 = target: ScNbp2
# Procedure, shortened: as §1
# ScPex13 = target: ScPex13
# Procedure, shortened: as §1
# ScRvs167 = target: ScRvs167
# Procedure, shortened: as §1
# ScSho1 = target: ScSho1
# Procedure, shortened: as §1
# ScSla1-D1-D2 = target: ScSla1-D1-D2
# Procedure, shortened: as §1
# ScSla1-D3 = target: ScSla1-D3
# Procedure, shortened: as §1
# SpAbp1-D1 = target: SpAbp1-D1
# Procedure, shortened: as §1
# SpBbc1 = target: SpBbc1
# Procedure, shortened: as §1
# SpBzz1-D1 = target: SpBzz1-D1
# Procedure, shortened: as §1
# SpBzz1-D2 = target: SpBzz1-D2
# Procedure, shortened: as §1
# SpCyk3 = target: SpCyk3
# Procedure, shortened: as §1
# SpHof1 = target: SpHof1
# Procedure, shortened: as §1
# SpHof1-2 = target: SpHof1-2
# Procedure, shortened: as §1
# SpHof1-3 = target: SpHof1-3
# Procedure, shortened: as §1
# SpHse1 = target: SpHse1
# Procedure, shortened: as §1
# SpLsb1 = target: SpLsb1
# Procedure, shortened: as §1
# SpLsb4 = target: SpLsb4
# Procedure, shortened: as §1
# SpMyo1 = target: SpMyo1
# Procedure, shortened: as §1
# SpNbp2 = target: SpNbp2
# Procedure, shortened: as §1
# SpPex13 = target: SpPex13
# Procedure, shortened: as §1
# SpRvs167 = target: SpRvs167
# Procedure, shortened: as §1
# SpSla1-D1-D2 = target: SpSla1-D1-D2
# Procedure, shortened: as §1
# SpSla1-D3 = target: SpSla1-D3
# Procedure, shortened: as §1
binder,measurement,setting,value
MFLISPPASPPPEFD,SPOT peptide array binding signal intensity,AgAbp1,≤ 0
same,SPOT peptide array binding signal intensity,AgBbc1,≤ 0
same,SPOT peptide array binding signal intensity,AgBem1-D1,70
same,SPOT peptide array binding signal intensity,AgBzz1-D1,≤ 0
same,SPOT peptide array binding signal intensity,AgBzz1-D2,≤ 0
same,SPOT peptide array binding signal intensity,AgCyk3,1.5
same,SPOT peptide array binding signal intensity,AgFus1,4
same,SPOT peptide array binding signal intensity,AgHof1,4
same,SPOT peptide array binding signal intensity,AgHse1,≤ 0
same,SPOT peptide array binding signal intensity,AgLsb1,≤ 0
same,SPOT peptide array binding signal intensity,AgLsb4,≤ 0
same,SPOT peptide array binding signal intensity,AgMyo5,388
same,SPOT peptide array binding signal intensity,AgNbp2,2
same,SPOT peptide array binding signal intensity,AgRvs167,≤ 0
same,SPOT peptide array binding signal intensity,AgSho1,1.5
same,SPOT peptide array binding signal intensity,AgSla1-D1-D2,3
same,SPOT peptide array binding signal intensity,AgSla1-D3,1
same,SPOT peptide array binding signal intensity,CaAbp1-D1,≤ 0
same,SPOT peptide array binding signal intensity,CaAbp1-D2,≤ 0
same,SPOT peptide array binding signal intensity,CaBbc1,6
same,SPOT peptide array binding signal intensity,CaBem1-D1,≤ 0
same,SPOT peptide array binding signal intensity,CaBzz1-D1,≤ 0
same,SPOT peptide array binding signal intensity,CaBzz1-D2,≤ 0
same,SPOT peptide array binding signal intensity,CaCyk3,2
same,SPOT peptide array binding signal intensity,CaFus1,342
same,SPOT peptide array binding signal intensity,CaHof1,≤ 0
same,SPOT peptide array binding signal intensity,CaHse1,8
same,SPOT peptide array binding signal intensity,CaLsb1,≤ 0
same,SPOT peptide array binding signal intensity,CaLsb4,≤ 0
same,SPOT peptide array binding signal intensity,CaMyo5,180
same,SPOT peptide array binding signal intensity,CaNbp2,31
same,SPOT peptide array binding signal intensity,CaRvs167,5.83
same,SPOT peptide array binding signal intensity,CaRvs167-3,3.75
same,SPOT peptide array binding signal intensity,CaSho1,19
same,SPOT peptide array binding signal intensity,CaSla1-D1-D2,≤ 0
same,SPOT peptide array binding signal intensity,CaSla1-D3,11.2
same,SPOT peptide array binding signal intensity,ScAbp1,5.5
same,SPOT peptide array binding signal intensity,ScBbc1,≤ 0
same,SPOT peptide array binding signal intensity,ScBem1-D1,≤ 0
same,SPOT peptide array binding signal intensity,ScBzz1-D1,7
same,SPOT peptide array binding signal intensity,ScBzz1-D2,2
same,SPOT peptide array binding signal intensity,ScCyk3,2
same,SPOT peptide array binding signal intensity,ScFus1,7
same,SPOT peptide array binding signal intensity,ScHof1,≤ 0
same,SPOT peptide array binding signal intensity,ScHse1,≤ 0
same,SPOT peptide array binding signal intensity,ScLsb1,≤ 0
same,SPOT peptide array binding signal intensity,ScLsb2,≤ 0
same,SPOT peptide array binding signal intensity,ScLsb3,≤ 0
same,SPOT peptide array binding signal intensity,ScLsb4,≤ 0
same,SPOT peptide array binding signal intensity,ScMyo3,735
same,SPOT peptide array binding signal intensity,ScMyo5,650
same,SPOT peptide array binding signal intensity,ScNbp2,20
same,SPOT peptide array binding signal intensity,ScPex13,≤ 0
same,SPOT peptide array binding signal intensity,ScRvs167,≤ 0
same,SPOT peptide array binding signal intensity,ScSho1,≤ 0
same,SPOT peptide array binding signal intensity,ScSla1-D1-D2,≤ 0
same,SPOT peptide array binding signal intensity,ScSla1-D3,7.25
same,SPOT peptide array binding signal intensity,SpAbp1-D1,≤ 0
same,SPOT peptide array binding signal intensity,SpBbc1,0.5
same,SPOT peptide array binding signal intensity,SpBzz1-D1,33.5
VPPPMQPPPIESSNL,SPOT peptide array binding signal intensity,AgAbp1,≤ 0
same,SPOT peptide array binding signal intensity,AgBbc1,2.5
same,SPOT peptide array binding signal intensity,AgBem1-D1,238
same,SPOT peptide array binding signal intensity,AgBzz1-D1,≤ 0
same,SPOT peptide array binding signal intensity,AgBzz1-D2,≤ 0
same,SPOT peptide array binding signal intensity,AgCyk3,0.5
same,SPOT peptide array binding signal intensity,AgFus1,159
same,SPOT peptide array binding signal intensity,AgHof1,0.25
same,SPOT peptide array binding signal intensity,AgHse1,90
same,SPOT peptide array binding signal intensity,AgLsb1,≤ 0
same,SPOT peptide array binding signal intensity,AgLsb4,≤ 0
same,SPOT peptide array binding signal intensity,AgMyo5,102
same,SPOT peptide array binding signal intensity,AgNbp2,98
same,SPOT peptide array binding signal intensity,AgRvs167,≤ 0
same,SPOT peptide array binding signal intensity,AgSho1,67
same,SPOT peptide array binding signal intensity,AgSla1-D1-D2,≤ 0
same,SPOT peptide array binding signal intensity,AgSla1-D3,0.75
same,SPOT peptide array binding signal intensity,CaAbp1-D1,≤ 0
same,SPOT peptide array binding signal intensity,CaAbp1-D2,8
same,SPOT peptide array binding signal intensity,CaBbc1,10.5
same,SPOT peptide array binding signal intensity,CaBem1-D1,26
same,SPOT peptide array binding signal intensity,CaBzz1-D1,35
same,SPOT peptide array binding signal intensity,CaBzz1-D2,8.25
same,SPOT peptide array binding signal intensity,CaCyk3,8
same,SPOT peptide array binding signal intensity,CaFus1,740
same,SPOT peptide array binding signal intensity,CaHof1,≤ 0
same,SPOT peptide array binding signal intensity,CaHse1,68
same,SPOT peptide array binding signal intensity,CaLsb1,0.5
same,SPOT peptide array binding signal intensity,CaLsb4,388
same,SPOT peptide array binding signal intensity,CaMyo5,142
same,SPOT peptide array binding signal intensity,CaNbp2,172
same,SPOT peptide array binding signal intensity,CaRvs167,12.5
same,SPOT peptide array binding signal intensity,CaRvs167-3,1
same,SPOT peptide array binding signal intensity,CaSho1,279
same,SPOT peptide array binding signal intensity,CaSla1-D1-D2,168
same,SPOT peptide array binding signal intensity,CaSla1-D3,249
same,SPOT peptide array binding signal intensity,ScAbp1,≤ 0
same,SPOT peptide array binding signal intensity,ScBbc1,≤ 0
same,SPOT peptide array binding signal intensity,ScBem1-D1,≤ 0
same,SPOT peptide array binding signal intensity,ScBzz1-D1,≤ 0
same,SPOT peptide array binding signal intensity,ScBzz1-D2,2
same,SPOT peptide array binding signal intensity,ScCyk3,5
same,SPOT peptide array binding signal intensity,ScFus1,328
same,SPOT peptide array binding signal intensity,ScHof1,≤ 0
same,SPOT peptide array binding signal intensity,ScHse1,65
same,SPOT peptide array binding signal intensity,ScLsb1,0.25
same,SPOT peptide array binding signal intensity,ScLsb2,≤ 0
same,SPOT peptide array binding signal intensity,ScLsb3,≤ 0
same,SPOT peptide array binding signal intensity,ScLsb4,9
same,SPOT peptide array binding signal intensity,ScMyo3,854
same,SPOT peptide array binding signal intensity,ScMyo5,502
same,SPOT peptide array binding signal intensity,ScNbp2,206
same,SPOT peptide array binding signal intensity,ScPex13,12.2
same,SPOT peptide array binding signal intensity,ScRvs167,≤ 0
same,SPOT peptide array binding signal intensity,ScSho1,324
same,SPOT peptide array binding signal intensity,ScSla1-D1-D2,75.5
same,SPOT peptide array binding signal intensity,ScSla1-D3,122
same,SPOT peptide array binding signal intensity,SpAbp1-D1,≤ 0
same,SPOT peptide array binding signal intensity,SpBbc1,≤ 0
same,SPOT peptide array binding signal intensity,SpBzz1-D1,28.5
same,SPOT peptide array binding signal intensity,SpBzz1-D2,≤ 0
same,SPOT peptide array binding signal intensity,SpCyk3,6
same,SPOT peptide array binding signal intensity,SpHof1,4.5
same,SPOT peptide array binding signal intensity,SpHof1-2,1.5
same,SPOT peptide array binding signal intensity,SpHof1-3,≤ 0
same,SPOT peptide array binding signal intensity,SpHse1,163
same,SPOT peptide array binding signal intensity,SpLsb1,≤ 0
same,SPOT peptide array binding signal intensity,SpLsb4,61.5
same,SPOT peptide array binding signal intensity,SpMyo1,957
same,SPOT peptide array binding signal intensity,SpNbp2,46
same,SPOT peptide array binding signal intensity,SpPex13,5
same,SPOT peptide array binding signal intensity,SpRvs167,≤ 0
same,SPOT peptide array binding signal intensity,SpSla1-D1-D2,≤ 0
same,SPOT peptide array binding signal intensity,SpSla1-D3,138
